# Laboratory results published in PubChem BioAssay.
# Calls of active or inactive are those of the source. Unless noted, no rule for the calls is given here.
# Experiments:
# [1] = A549 cell viability effects, profiling panel, calcein-AM fluorescence, 48 h, basal (AID 1162); conditions: higher = more signal; also: test concentration not given here
# [2] = adipocyte viability effects, profiling panel, cell-based, 3T3-L1 adipocytes, calcein-AM fluorescence, 48 h, basal (AID 1163); conditions: 3T3-L1 adipocytes viability, higher = more signal; also: test concentration not given here
# [3] = HepG2 cell viability effects, profiling panel, calcein-AM fluorescence, 48 h, basal (AID 1164); conditions: higher = more signal; also: test concentration not given here
# [4] = MM1S cell viability effects, profiling panel, calcein-AM fluorescence, 48 h, basal (AID 1165); conditions: higher = more signal;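 also: viability of MM1S multiple myeloma cells under basal unstimulated conditions; test concentration not given here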
# [5] = basal RPMI8226 viability, no added stimulus, profiling panel, cell-based, calcein-AM fluorescence, 48 h, PK04 Diversity Set (AID 1166); conditions: RPMI8226 myeloma viability, higher = more signal;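 also: cells grown under basal conditions without added stimulus; test concentration not given here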
# [6] = basal HepG2 mitochondrial membrane potential changes, profiling panel, cell-based, JC-1 fluorescence, 24 h, 100 nL compound (AID 1167); conditions: higher = more signal; also: test concentration not given here
# [7] = basal 3T3-L1 adipocyte mitochondrial potential changes, profiling panel, cell-based, JC-1 fluorescence, 3T3-L1 adipocytes, 24 h, 100 nL compound (AID 1168); conditions: JC-1 mitochondrial fluorescence, higher = more signal, called active from +8 up or from −8 down; also: test concentration not given here
# [8] = basal RPMI8226 mitochondrial membrane potential changes, profiling panel, cell-based, JC-1 fluorescence, 24 h, 100 nL compound (AID 1169); conditions: RPMI8226 myeloma, JC-1 mitochondrial potential fluorescence, higher = more signal; also: test concentration not given here
# [9] = basal MM1S mitochondrial membrane potential changes, profiling panel, cell-based, JC-1 fluorescence, 24 h, 100 nL compound (AID 1170); conditions: higher = more signal; also: test concentration not given here
# [10] = A549 lung cancer cell viability effects, profiling panel, resazurin fluorescence, 24 h, PK04 Diversity Set (AID 1171); conditions: higher = more signal, called active from +8 up or from −8 down; also: test concentration not given here
# [11] = HepG2 liver cancer cell viability effects, profiling panel, resazurin fluorescence, 24 h, PK04 Diversity Set (AID 1172); conditions: higher = more signal; also: test concentration not given here
# [12] = basal S. cerevisiae growth modulation, no modifier, primary screen, OD600, strain BY4716, 24 h, basal condition (AID 1173); conditions: OD600, 24 h, higher = more signal, called active from +8 up or from −8 down
# [13] = MM1S myeloma cell viability, profiling panel, resazurin fluorescence, basal, 24 h, PK04 Diversity Set (AID 1174); conditions: higher = more signal, called active from +8 up or from −8 down;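 also: MM1S multiple myeloma cell line; test concentration not given here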
# [14] = target: Dihydroorotate dehydrogenase (quinone), mitochondrial (Plasmodium falciparum (isolate 3D7)) (UniProt Q08210); test: PfDHODH enzyme inhibitors, primary screen, biochemical, C-terminal His tag, absorbance 600 nm (AID 1175); conditions: DCIP absorbance 600 nm, higher = more signal, called active from +8 up or from −8 down;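 also: recombinant parasite enzyme with a five histidine tag at its C terminus; test concentration not given here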
# Sequence of Dihydroorotate dehydrogenase (quinone), mitochondrial (Plasmodium falciparum (isolate 3D7)) (Q08210 whole entry, looked up): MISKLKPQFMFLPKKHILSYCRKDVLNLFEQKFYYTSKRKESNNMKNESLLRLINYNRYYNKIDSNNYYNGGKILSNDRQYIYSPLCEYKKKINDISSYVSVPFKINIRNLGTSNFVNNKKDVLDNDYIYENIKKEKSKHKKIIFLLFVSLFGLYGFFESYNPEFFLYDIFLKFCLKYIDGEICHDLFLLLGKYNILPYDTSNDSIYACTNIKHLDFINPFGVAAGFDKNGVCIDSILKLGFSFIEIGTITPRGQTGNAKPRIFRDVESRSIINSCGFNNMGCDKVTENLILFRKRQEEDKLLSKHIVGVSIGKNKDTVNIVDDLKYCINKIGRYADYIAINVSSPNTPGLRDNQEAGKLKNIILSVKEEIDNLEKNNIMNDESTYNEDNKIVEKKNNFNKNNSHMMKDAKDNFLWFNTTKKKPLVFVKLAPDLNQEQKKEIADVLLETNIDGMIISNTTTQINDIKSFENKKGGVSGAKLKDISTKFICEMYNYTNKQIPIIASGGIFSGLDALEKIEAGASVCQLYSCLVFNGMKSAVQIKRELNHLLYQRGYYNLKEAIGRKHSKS
# [15] = P. aeruginosa biofilm formation inhibitors, primary screen, strain PAO1, LB-PBS medium, absorbance 600 nm (AID 1176); also: test concentration not given here; conditions: P. aeruginosa PAO1 growth/biofilm, A600, 12 h; higher = more signal
# [16] = S. cerevisiae RM11-1a growth modifiers, primary screen, strain RM11-1a, OD600, basal, 24 h (AID 1177); conditions: OD600, 24 h, higher = more signal, called active from +8 up or from −8 down;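 also: cultures grown under basal conditions with no added stressor; test concentration not given here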
# [17] = E. coli acrAB mutant growth effects, primary screen, E. coli filamentation inducers, strain DRC39, OD650, 24 h (AID 1178); conditions: higher = more signal, called active from +8 up or from −8 down;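 also: growth measured as culture turbidity by optical density at 650 nm; test concentration not given here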
# [18] = E. coli acrAB mutant growth effects, primary screen, E. coli filamentation inducers, strain DRC39, OD650, 48 h (AID 1179);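 also: screen aims at cell division blockers that make cells filament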; conditions: E. coli DRC39 delta-acrAB growth, higher = more signal, called active from +8 up or from −8 down
# [19] = RPMI8226 myeloma cell viability, profiling panel, resazurin fluorescence, basal, 24 h, PK04 Diversity Set (AID 1180); conditions: higher = more signal;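 also: RPMI8826 multiple myeloma cell line at 5000 cells per well; test concentration not given here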
# [20] = target: E3 ubiquitin-protein ligase XIAP (Homo sapiens) (UniProt P98170); test: XIAP binders, primary screen, biophysical, small-molecule microarray, fluorescence 635 nm (AID 1181); conditions: small-molecule microarray binding, higher = more signal;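 also: score merges 667 nm emission and signal to noise over triplicate slides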
# Sequence of E3 ubiquitin-protein ligase XIAP (Homo sapiens) (P98170 whole entry, looked up): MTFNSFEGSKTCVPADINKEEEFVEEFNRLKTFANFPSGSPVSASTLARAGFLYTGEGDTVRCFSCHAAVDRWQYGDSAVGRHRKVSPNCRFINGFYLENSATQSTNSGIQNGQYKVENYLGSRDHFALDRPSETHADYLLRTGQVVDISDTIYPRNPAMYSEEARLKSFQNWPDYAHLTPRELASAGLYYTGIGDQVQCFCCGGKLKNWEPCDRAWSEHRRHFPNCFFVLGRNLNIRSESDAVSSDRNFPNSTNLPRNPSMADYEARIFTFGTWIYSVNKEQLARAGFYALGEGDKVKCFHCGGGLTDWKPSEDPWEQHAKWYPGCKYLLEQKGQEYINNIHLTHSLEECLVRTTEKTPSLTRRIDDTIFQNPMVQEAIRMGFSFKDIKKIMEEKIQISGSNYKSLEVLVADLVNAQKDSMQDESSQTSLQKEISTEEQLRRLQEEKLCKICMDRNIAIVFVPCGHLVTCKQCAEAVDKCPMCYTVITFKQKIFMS
SMILES,z-score [1],z-score [2],z-score [3],z-score [4],z-score [5],z-score [6],z-score [7],z-score [8],z-score [9],z-score [10],z-score [11],z-score [12],z-score [13],composite z-score [14],z-score [15],z-score [16],z-score [17],z-score [18],z-score [19],composite z-score [20]
COc1cc(CO)ccc1OC(C)=O,0.653,0.584,1.04,1.12,1.19,0.302,0.791 (inactive),0.41,0.433,-1.08 (inactive),-0.386,-0.277 (inactive),-0.779 (inactive),-1.75 (inactive),-0.248 (inactive),-1.18 (inactive),0.35 (inactive),0.915 (inactive),-0.927,-0.17
CC(C)NC(=O)[C@@H]1c2ccccc2C(=O)N(Cc2ccccc2)[C@H]1c1ccc(CO)cc1,0.831,-0.46,-0.116,-1.42,-0.238,0.681,-1.5 (inactive),0.00231,-0.0636,0.748 (inactive),-0.043,0.349 (inactive),-0.889 (inactive),0.0505 (inactive),0.292 (inactive),-0.714 (inactive),0.0003 (inactive),-0.176 (inactive),-0.239,-0.0473
CC(C)C(=C=CC[C@@H](O)c1ccccc1OCCO)C[C@@H](O)c1ccccn1,-0.158,0.0388,-0.0925,-0.757,0.0845,-0.687,-0.425 (inactive),-0.0863,-0.0458,0.248 (inactive),-0.347,-1.09 (inactive),0.0716 (inactive),-9.29 (active),0.142 (inactive),-0.435 (inactive),-0.749 (inactive),-0.628 (inactive),0.221,0.0709
C[C@H]1NC(=O)[C@H](Cc2ccccc2)NC(=O)[C@@]23C(=O)N[C@@H](Cc4ccccc4)C2[C@H](C)[C@@]2(C)O[C@H]2C3/C=C/C/C=C\CNC1=O (stereo not given in full),1.1,0.827,0.514,-0.0775,-1.27,0.542,0.342 (inactive),0.0827,0.782,0.229 (inactive),-0.23,0.0145 (inactive),0.557 (inactive),0.742 (inactive),-0.246 (inactive),1.16 (inactive),1.32 (inactive),0.64 (inactive),1.07,-0.173
Cc1ccc(S[C@]2(C(=O)NCc3ccccc3)CC(=O)N(Cc3ccccc3Cl)[C@@H]2c2ccc(CO)cc2I)cc1,0.34,1.13,-0.0653,-1.73,-1.65,-0.44,0.376 (inactive),-0.0557,-2.15,1.6 (inactive),1.21,-3.45 (inactive),-3.03 (inactive),-1.82 (inactive),0.531 (inactive),-1.07 (inactive),0.321 (inactive),0.439 (inactive),-2.02,-0.136
C=CC[C@]1(C(=O)N2CCOCC2)N=C(c2ccc(OCCCO)cc2)O[C@H]1c1ccccc1,-0.211,0.117,-0.539,-1.11,-2.07,-0.0158,-0.0689 (inactive),-0.326,-0.577,1.39 (inactive),0.318,-1.4 (inactive),-0.0524 (inactive),0.373 (inactive),1.17 (inactive),-0.594 (inactive),0.14 (inactive),0.122 (inactive),0.335,-0.031
COCCOC(=O)N1C(=O)[C@@]2(c3ccccc31)[C@H](c1ccc(O)cc1)N1[C@H](c3ccccc3)[C@H](c3ccccc3)OC(=O)[C@H]1[C@@H]2C(=O)N1CCc2cc(OC)c(OC)cc2C1,0.823,0.748,2.31,0.448,-0.368,0.893,2.9 (inactive),0.228,0.296,-0.275 (inactive),0.129,0.0332 (inactive),0.612 (inactive),-0.888 (inactive),0.759 (inactive),-0.33 (inactive),0.919 (inactive),1.3 (inactive),0.471,-0.0841
CO[C@H]1O[C@H](CO)[C@@H](OC(=O)Nc2ccc3c(c2)OCO3)[C@H](OC(=O)Nc2ccccc2)[C@H]1OC(=O)Nc1ccccc1,-2.08,1.11,-2.7,-1.67,-2.56,-0.812,1.42 (inactive),-0.442,-1.37,-3.25 (inactive),-1.78,1.38 (inactive),-3.14 (inactive),1.15 (inactive),-0.329 (inactive),2.93 (inactive),0.402 (inactive),-0.728 (inactive),-2.41,0.137
COc1cccc(C(=O)O[C@H]2CC[C@]3(C)C4=C(CCC3C2(C)C)[C@]2(C)CC[C@H]([C@H](C)CCCC(C)C)[C@@]2(C)CC4)c1 (stereo not given in full),0.583,0.146,0.689,-0.56,0.241,1.28,0.387 (inactive),-0.0502,-1.49,0.479 (inactive),0.514,-0.488 (inactive),0.697 (inactive),-2.17 (inactive),0.671 (inactive),-1.62 (inactive),0.621 (inactive),1.18 (inactive),0.815,0.132
